Laboratory results from PubChem BioAssay (EPA / NIEHS).
Results filed as inconclusive are left out. More than one record can exist for a structure, and the calls need not agree. The source made the active and inactive calls. The calls were made as follows, unless noted: active = hit-call score of the fitted dose curve at least 0.9, where 1 is the maximum; inactive = score below 0.9.

Assays:
[1] = read-out: NAD(P)H dehydrogenase [quinone] 1 (NQO1), NQO1 (gene 1728); assay: LTEA_HepaRG_NQO1: Life Technologies and Expression Analysis (LTEA) Assay for NAD(P)H dehydrogenase [quinone] 1 (NQO1) using HepaRG (AID 2283526); details: mRNA level, 48 h; actives raise or lower the signal
Method in brief: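 HepaRG, 48 h post-plating → serum-free induction medium → test chemical 48 h (duplicate, 100 uM top, half-log x8, 0.5% DMSO) → RNA isolation → qRT-PCR, ACTB/GAPDH/POLR2A normalization; bidirectional curve fit vs DMSO baseline.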

[2] = read-out: Nuclear factor erythroid 2-related factor 2 (Homo sapiens) (UniProt Q16236); assay: LTEA_HepaRG_NFE2L2: Life Technologies and Expression Analysis (LTEA) Assay for Nuclear factor erythroid 2-related factor 2 (NFE2L2) Transcription Factor using HepaRG (AID 2283527); details: mRNA level, 48 h; actives raise or lower the signal;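 also: TaqMan qRT-PCR transcript level normalised to ACTB GAPDH and POLR2A housekeeping genes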
Method in brief: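 Differentiated human HepaRG cells in serum-free induction medium were exposed for 48 h to eight concentrations (top 100 uM, half-log dilutions, 0.5% DMSO), in duplicate. NFE2L2 mRNA was quantified by TaqMan qRT-PCR, normalized to ACTB, GAPDH and POLR2A, with bidirectional fitting versus DMSO.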

[3] = read-out: succinate dehydrogenase complex iron sulfur subunit B (SDHB), SDHB (gene 6390); assay: LTEA_HepaRG_SDHB: Life Technologies and Expression Analysis (LTEA) Assay for succinate dehydrogenase complex iron sulfur subunit B (SDHB) using HepaRG (AID 2283528); details: mRNA level, 48 h; actives raise or lower the signal
Method in brief: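 A human HepaRG culture in serum-free induction medium received test chemicals for 48 h over an eight-point range capped at 100 uM. SDHB expression change was quantified by qRT-PCR.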

[4] = read-out: Signal transducer and activator of transcription 3 (Homo sapiens) (UniProt P40763); assay: LTEA_HepaRG_STAT3: Life Technologies and Expression Analysis (LTEA) Assay for Signal transducer and activator of transcription (STAT3) using HepaRG (AID 2283529); details: mRNA level, 48 h; actives raise or lower the signal
Method in brief: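 Differentiated human HepaRG cells in serum-free induction medium were exposed in duplicate for 48 h to eight half-log concentrations up to 100 uM in 0.5% DMSO. STAT3 mRNA was quantified by TaqMan qRT-PCR, normalized to ACTB, GAPDH and POLR2A, and fitted bidirectionally against DMSO.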

[5] = read-out: solute carrier (SLCO1B1), SLCO1B1 (gene 10599); assay: LTEA_HepaRG_SLCO1B1: Life Technologies and Expression Analysis (LTEA) Assay for solute carrier (SLCO1B1) using HepaRG (AID 2283530); details: mRNA level, 48 h; actives raise or lower the signal
Method in brief: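 Differentiated human HepaRG cells, plated 48 h, switched to serum-free induction medium and exposed in duplicate for 48 h to 8 half-log concentrations (top 100 uM) in 0.5% DMSO. SLCO1B1 mRNA by TaqMan qRT-PCR, normalized to ACTB/GAPDH/POLR2A.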

[6] = read-out: sulfotransferase 2A1 (SULT2A1), SULT2A1 (gene 6822); assay: LTEA_HepaRG_SULT2A1: Life Technologies and Expression Analysis (LTEA) Assay for sulfotransferase 2A1 (SULT2A1) using HepaRG (AID 2283531); details: mRNA level, 48 h; actives raise or lower the signal
Method in brief: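 Differentiated human HepaRG cells in serum-free induction medium were exposed for 48 h to eight half-log concentrations (top 100 uM, 0.5% DMSO). SULT2A1 mRNA was measured by qRT-PCR, normalized to ACTB, GAPDH and POLR2A, and fitted bidirectionally against DMSO.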

[7] = read-out: Transforming Growth Factor (TGFA), TGFA (gene 7039); assay: LTEA_HepaRG_TGFA: Life Technologies and Expression Analysis (LTEA) Assay for Transforming Growth Factor (TGFA) using HepaRG (AID 2283532); details: mRNA level, 48 h; actives raise or lower the signal
Method in brief: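 Differentiated human HepaRG cells, plated 48 h then switched to serum-free induction medium, were exposed in duplicate for 48 h to 8-point half-log series from 100 uM in 0.5% DMSO. TGFA mRNA measured by qRT-PCR, normalized to ACTB/GAPDH/POLR2A, bidirectional fit versus DMSO.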

[8] = read-out: Transforming Growth Factor (TGFB1), TGFB1 (gene 7040); assay: LTEA_HepaRG_TGFB1: Life Technologies and Expression Analysis (LTEA) Assay for Transforming Growth Factor (TGFB1) Transporter using HepaRG (AID 2283533); details: mRNA level, 48 h; actives raise or lower the signal
Method in brief: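 Differentiated human HepaRG cells in serum-free induction medium were exposed in duplicate for 48 h to eight concentrations (top 100 uM, half-log steps, 0.5% DMSO). TGFB1 mRNA was quantified by qRT-PCR, normalized to ACTB, GAPDH, POLR2A, and fitted bidirectionally against DMSO.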

TIMP1, TIMP1 (gene 7076) = assay: LTEA_HepaRG_TIMP1: Life Technologies and Expression Analysis (LTEA) Assay for TIMP1 using HepaRG (AID 2283534); details: mRNA level, 48 h; actives raise or lower the signal;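 also: TaqMan qRT-PCR signal normalized to ACTB GAPDH and POLR2A housekeeping genes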
Method in brief: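 Differentiated human HepaRG cells in serum-free induction medium were exposed 48 h to chemicals (8 half-log concentrations, top 100 uM, 0.5% DMSO). TIMP1 mRNA was quantified by TaqMan qRT-PCR, normalized to ACTB/GAPDH/POLR2A; bidirectional fit versus DMSO.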

[9] = read-out: Tumor necrosis factor receptor 1 (TNFRSF1A), TNFRSF1A (gene 7132); assay: LTEA_HepaRG_TNFRSF1A: Life Technologies and Expression Analysis (LTEA) Assay for Tumor necrosis factor receptor 1 (TNFRSF1A) using HepaRG (AID 2283535); details: mRNA level, 48 h; actives raise or lower the signal
Method in brief: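 Differentiated human HepaRG cells were exposed in duplicate for 48 h in serum-free induction medium to eight concentrations (top 100 uM, half-log steps, 0.5% DMSO). TNFRSF1A mRNA was quantified by qRT-PCR, normalized to ACTB, GAPDH and POLR2A, then fitted bidirectionally against DMSO.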

[10] = read-out: Thyroid Hormone Responsive (THRSP), THRSP (gene 7069); assay: LTEA_HepaRG_THRSP: Life Technologies and Expression Analysis (LTEA) Assay for Thyroid Hormone Responsive (THRSP) using HepaRG (AID 2283536); details: mRNA level, 48 h; actives raise or lower the signal
Method in brief: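 Differentiated human HepaRG cells were exposed in duplicate for 48 h in serum-free induction medium to eight concentrations (top 100 uM, half-log steps, 0.5% DMSO). Expression was quantified by TaqMan qRT-PCR, normalized to ACTB, GAPDH and POLR2A, with bidirectional fitting against DMSO.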

[11] = read-out: Cellular tumor antigen p53 (Homo sapiens) (UniProt P04637); assay: LTEA_HepaRG_TP53: Life Technologies and Expression Analysis (LTEA) Assay for Tumor Protein P53 (TP53) using HepaRG (AID 2283537); details: mRNA level, 48 h; actives raise or lower the signal
Method in brief: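 Gain or loss of TP53 mRNA signal is scored relative to 0.5% DMSO after 48 h chemical treatment of HepaRG liver cells, tested in duplicate at eight half-log concentrations up to 100 uM.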

[12] = read-out: UDP glucuronosyltransferase (UGT1A1), UGT1A1 (gene 54658); assay: LTEA_HepaRG_UGT1A1: Life Technologies and Expression Analysis (LTEA) Assay for UDP glucuronosyltransferase (UGT1A1) using HepaRG (AID 2283538); details: mRNA level, 48 h; actives raise or lower the signal
Method in brief: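 Readout is UGT1A1 transcript level by qRT-PCR, normalized to three housekeeping genes, after 48 h chemical treatment of HepaRG cells. Concentrations ran from 100 uM down in half-log steps with 0.5% DMSO, and gain or loss relative to DMSO was fitted.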

[13] = read-out: UDP glucuronosyltransferase (UGT1A6), UGT1A6 (gene 54578); assay: LTEA_HepaRG_UGT1A6: Life Technologies and Expression Analysis (LTEA) Assay for UDP glucuronosyltransferase (UGT1A6) using HepaRG (AID 2283539); details: mRNA level, 48 h; actives raise or lower the signal
Method in brief: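 Human HepaRG cells were dosed for 48 h in serum-free induction medium with 0.5% DMSO vehicle, eight-point half-log series from 100 uM, in duplicate. UGT1A6 mRNA was measured by qRT-PCR, normalized to ACTB, GAPDH, POLR2A, and fitted bidirectionally against DMSO.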

[14] = read-out: X-box binding protein 1 (XBP1), XBP1 (gene 7494); assay: LTEA_HepaRG_XBP1: Life Technologies and Expression Analysis (LTEA) Assay for X-box binding protein 1 (XBP1) using HepaRG (AID 2283540); details: mRNA level, 48 h; actives raise or lower the signal
Method in brief: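 Differentiated human HepaRG cells in serum-free induction medium were exposed in duplicate for 48 h to eight half-log concentrations up to 100 uM in 0.5% DMSO. XBP1 mRNA was quantified by qRT-PCR, normalised to ACTB, GAPDH and POLR2A, with bidirectional fitting against DMSO.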

[15] = LTEA_HepaRG_LDH_cytotoxicity: Cytotoxicity Assessment in the Life Technologies and Expression Analysis (LTEA) Assay (AID 2283563; active = hit-call score of the fitted dose curve at least 0.9, where 1 is the maximum)
Method in brief: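 Differentiated human HepaRG cells, plated 48 h beforehand, were switched to serum-free induction medium and exposed for 48 h to eight half-log concentrations (top 100 uM) in 0.5% DMSO. LDH was measured in spent medium; activity was fitted relative to DMSO vehicle.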

[16] = ATG_XTT_Cytotoxicity: Cytotoxicity Assessment in the Attagene TRANS-FACTORIAL HepG2 Assay (AID 2283584; active = hit-call score of the fitted dose curve at least 0.9, where 1 is the maximum)
Method in brief: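 HepG2 human liver cells, transiently transfected with multiple GAL4-UAS reporter units, were dosed and read at 24 h by XTT as cell number. Loss of signal was fitted relative to DMSO negative control baseline.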

[17] = TOX21_p53_BLA_p2_viability: Viability Assessment in the Tox21 HCT-116 p53 Agonism Beta-lactamase Assay, Phase 2 (AID 2283591; active = hit-call score of the fitted dose curve at least 0.9, where 1 is the maximum;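 also: compound exposure lasted 16 h at 37 °C; actives lower the ATP signal meaning cytotoxicity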)
Method in brief: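 HCT-116 p53-bla cells (4000/well) rested 5 h at 37C, then received compounds in DMSO (217-fold dilution) for 16 h at 37C, 5% CO2. After the CCF4 read, CellTiter-Glo was added; ATP luminescence was read after 30 min at room temperature.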

[18] = molecular target: Cellular tumor antigen p53 (Homo sapiens) (UniProt P04637); assay: TOX21_p53_BLA_p2_ratio: Tox21 HCT-116 p53 Agonism Beta-lactamase Assay, Ratio, Phase 2 (AID 2283592; active = hit-call score of the fitted dose curve at least 0.9, where 1 is the maximum)
Method in brief: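 HCT116 cells carrying a p53-responsive beta-lactamase reporter were plated, incubated 5 h at 37C, then dosed with compounds in DMSO (217-fold dilution) for 16 h. CCF4-AM substrate was added for 2 h at room temperature; the 460/530 nm emission ratio gave gain-of-signal activity relative to DMSO.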

[19] = TOX21_p53_BLA_p3_viability: Viability Assessment in the Tox21 HCT-116 p53 Agonism Beta-lactamase Assay, Phase 3 (AID 2283593; active = hit-call score of the fitted dose curve at least 0.9, where 1 is the maximum;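 also: cells exposed to compound for 16 h before reading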)
Method in brief: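 HCT-116 cells (4000/well) rested 5 h at 37C, then got DMSO compounds by pin tool (217-fold dilution) for 16 h at 37C, 5% CO2. After the bla read, CellTiter-Glo was added and luminescence read at 30 min, room temperature.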

Measured: AC50

Sequence of Nuclear factor erythroid 2-related factor 2 (Homo sapiens) (Q16236 whole entry, looked up): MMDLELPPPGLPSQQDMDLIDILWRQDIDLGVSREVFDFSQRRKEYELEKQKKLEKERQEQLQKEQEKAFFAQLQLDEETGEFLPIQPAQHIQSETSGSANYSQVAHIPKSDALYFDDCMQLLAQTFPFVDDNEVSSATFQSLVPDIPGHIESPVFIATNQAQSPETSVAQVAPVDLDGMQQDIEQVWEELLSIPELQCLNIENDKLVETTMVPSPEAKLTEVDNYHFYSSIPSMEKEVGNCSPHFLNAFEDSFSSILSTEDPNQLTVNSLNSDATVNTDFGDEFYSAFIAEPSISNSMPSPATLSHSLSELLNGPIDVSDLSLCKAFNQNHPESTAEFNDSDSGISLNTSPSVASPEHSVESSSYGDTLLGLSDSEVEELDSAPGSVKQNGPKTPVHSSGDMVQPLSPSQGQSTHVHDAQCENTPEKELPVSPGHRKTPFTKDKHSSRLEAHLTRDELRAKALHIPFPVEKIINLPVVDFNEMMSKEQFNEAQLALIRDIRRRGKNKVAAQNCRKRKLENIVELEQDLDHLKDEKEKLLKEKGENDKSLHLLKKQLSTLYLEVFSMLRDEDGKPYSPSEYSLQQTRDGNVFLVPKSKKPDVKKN
Sequence of Signal transducer and activator of transcription 3 (Homo sapiens) (P40763 whole entry, looked up): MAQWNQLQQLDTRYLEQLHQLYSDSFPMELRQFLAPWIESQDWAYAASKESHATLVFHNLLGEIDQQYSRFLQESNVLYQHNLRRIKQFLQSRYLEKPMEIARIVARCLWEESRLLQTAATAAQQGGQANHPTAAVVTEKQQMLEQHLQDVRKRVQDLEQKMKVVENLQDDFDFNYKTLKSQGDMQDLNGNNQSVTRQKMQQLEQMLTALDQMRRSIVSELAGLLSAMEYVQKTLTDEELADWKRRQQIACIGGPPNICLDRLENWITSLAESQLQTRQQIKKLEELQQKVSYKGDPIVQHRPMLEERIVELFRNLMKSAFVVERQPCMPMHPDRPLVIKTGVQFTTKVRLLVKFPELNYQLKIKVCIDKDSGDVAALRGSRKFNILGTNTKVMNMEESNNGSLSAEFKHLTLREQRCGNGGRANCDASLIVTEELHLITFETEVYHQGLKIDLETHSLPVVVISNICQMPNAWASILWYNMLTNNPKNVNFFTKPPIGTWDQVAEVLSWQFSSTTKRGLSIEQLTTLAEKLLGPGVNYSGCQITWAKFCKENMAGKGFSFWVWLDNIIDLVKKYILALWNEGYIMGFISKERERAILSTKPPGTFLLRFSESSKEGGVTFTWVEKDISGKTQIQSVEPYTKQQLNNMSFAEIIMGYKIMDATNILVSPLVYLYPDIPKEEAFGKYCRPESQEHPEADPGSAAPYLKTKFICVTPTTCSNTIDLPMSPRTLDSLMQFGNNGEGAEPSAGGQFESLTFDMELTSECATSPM
Sequence of Cellular tumor antigen p53 (Homo sapiens) (P04637 whole entry, looked up): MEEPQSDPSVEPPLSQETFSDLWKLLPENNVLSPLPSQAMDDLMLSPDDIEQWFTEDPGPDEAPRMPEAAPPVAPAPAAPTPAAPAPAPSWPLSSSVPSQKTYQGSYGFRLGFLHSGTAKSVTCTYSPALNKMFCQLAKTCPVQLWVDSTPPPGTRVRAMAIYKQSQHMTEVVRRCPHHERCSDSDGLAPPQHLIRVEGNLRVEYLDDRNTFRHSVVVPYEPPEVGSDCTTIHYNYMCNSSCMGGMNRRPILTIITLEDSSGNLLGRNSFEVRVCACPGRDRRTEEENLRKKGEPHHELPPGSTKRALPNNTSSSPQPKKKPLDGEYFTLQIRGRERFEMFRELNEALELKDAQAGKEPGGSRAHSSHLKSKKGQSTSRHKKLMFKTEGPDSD

CCOc1nc(F)cc2nc(S(=O)(=O)Nc3c(Cl)cccc3Cl)nn12
inactive: [1] | [2] | [3] | [4] | [5] | [6] | [7] | [8] | TIMP1, TIMP1 (gene 7076) | [9] | [10] | [11] | [12] | [13] | [14]

CCN(CC)C(=O)C(C)Oc1cccc2ccccc12 (stereo not given)
active: [12] 12.9 µM | [14] 50 µM
inactive: [1] | [2] | [3] | [4] | [5] | [7] | [8] | TIMP1, TIMP1 (gene 7076) | [9] | [10] | [11] | [13] | [15] | [16] | [17] | [18]

CC(C)C1(C)N=C(c2ncccc2C(=O)O)NC1=O (stereo not given)
inactive: [1] | [2] | [3] | [4] | [5] | [6] | [7] | [8] | TIMP1, TIMP1 (gene 7076) | [9] | [10] | [11] | [12] | [13] | [14] | [15] | [18]

COP(=S)(OC)SCn1nnc2ccccc2c1=O
inactive: [1] | [2] | [3] | [4] | [5] | [7] | [8] | TIMP1, TIMP1 (gene 7076) | [9] | [10] | [11] | [13] | [14] | [15] | [16] | [17] | [18] | [19]
active: [12] 43.2 µM | [18] 73.9 µM
